PubChem BioAssay AID748 (Sanford-Burnham Center for Chemical Genomics, 2007)
Among all 96,000 compounds or so, about 100 (0.1%) were called active.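 How the source made its calls: active means displacement above 50% at 20 µM plus a fluorescence interference ratio under 1.5; inactive means the rest.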 The list comes from a sample in which actives are over-represented; it also holds similar structures and randomly drawn compounds. Entries with a potency or affinity are not part of this list.

The molecules below were run against Bcl-2-like protein 10 (Homo sapiens) (UniProt Q9HD36) (assay: Bcl-B/TR3 peptide binding disruption – biochemical, fluorescence polarization, FITC-TR3 peptide, selectivity assay for Bfl-1 inhibitor project, primary screen (AID 748;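 further: plate controls were wells without compound for no effect and wells lacking Bcl-B protein for full effect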)). Details: FP displacement of FITC-TR3 peptide from Bcl-B; at 20 µM; hits give high values.

Row | SMILES | displacement
1 | CC(C)c1nnc(NC(=O)CCN2C(=O)c3ccccc3C2=O)s1 | -5.9% (inactive)
2 | COc1cc(C2CC(=O)NC3=C2C(=O)CC(C)(C)C3)cc(OC)c1O (centres undefined) | -3.3% (inactive)
3 | O=C(CCN1Cc2ccccc2C1)c1ccc2c(c1)OCCO2 | 0.8% (inactive)
4 | COC(=O)CSc1nc2sc3c(c2c(=O)n1-c1ccccc1)CCN(C)C3 | 4.6% (inactive)
5 | COc1ccc(Cl)cc1C(=O)Nc1ccc(S(=O)(=O)N2CCCC2)cc1 | -12.1% (inactive)
6 | c1ccc(-c2nn3c(Cn4nnc5ccccc54)nnc3s2)cc1 | 0% (inactive)
7 | O=C(CCC1CCCC1)N1CCN(S(=O)(=O)Cc2ccccc2)CC1 | -7.6% (inactive)
8 | COc1ccc(C)cc1NS(=O)(=O)c1cn(C)c(=O)n(C)c1=O | -4.4% (inactive)
9 | CCOC(=O)c1[nH]c(C(=O)O)c(CCN(CC)CC)c1C | 0.1% (inactive)
10 | Cc1cccc(NC(=O)CSc2nnc(-c3ccco3)o2)c1C | 7.2% (inactive)
11 | Cc1sc2nc(SCc3nc4ccccc4[nH]3)n(Cc3ccco3)c(=O)c2c1C | -8.7% (inactive)
12 | Cc1ccc(CSCCNC(=O)c2ccc(N(C)S(=O)(=O)c3ccccc3)cc2)cc1 | 0% (inactive)
13 | COc1ccc(Cn2c(C)ccc2C)cc1 | -31.6% (inactive)
14 | COCCn1c(SCC(=O)Nc2ccc(Cl)cn2)nc2ccccc21 | -17% (inactive)
15 | Nc1cc(N)nc(SCC(=O)c2ccccc2)n1 | -7.4% (inactive)
16 | COC(=O)c1cccc(NC(=O)CSc2nnc(C)n2Cc2ccccc2)c1 | -10.5% (inactive)
17 | Cc1ccc(S(=O)(=O)Cc2ccc(C(=O)N3CCCCCC3)o2)cc1 | 21.6% (inactive)
18 | CCc1ccc2[nH]c(=O)c(C3C(C#N)=C(N)Oc4c3ccc3cccnc43)cc2c1 (centres undefined) | -4.7% (inactive)
19 | O=C(Nc1ccc2nn(-c3ccccc3)nc2c1)c1ccc2c(c1)OCO2 | -30.3% (inactive)
20 | O=C(COC(=O)CCc1ccccc1)Nc1ncc(Cl)cc1Cl | 24.2% (inactive)
21 | CCOC(=O)CC(N)c1ccc(OC)cc1 (centres undefined) | 14.7% (inactive)
22 | Cc1cc(C(F)F)n2ncc(C(=O)N3CCC(C(N)=O)CC3)c2n1 | 10.5% (inactive)

Row | SMILES | displacement
23 | O=C(Nc1ccc(N2CCOCC2)cc1)Nc1ccc(Cl)c(Cl)c1 | -11.1% (inactive)
24 | COc1ccc(CNC(=O)COC(=O)c2cc(-c3ccco3)nc3ccccc23)cc1 | 42.9% (inactive)
25 | O=C(CCCN1C(=O)CCC1=O)Nc1ccccc1F | 38.1% (inactive)
26 | O=C(NCCCc1ccccc1)C1CCN(c2nnc(-n3cccc3)s2)CC1 | 6.7% (inactive)
27 | Cc1ccc2cc(C3C(C#N)=C(N)Oc4c3ccc3cccnc43)c(=O)[nH]c2c1 (centres undefined) | 5.4% (inactive)
28 | CC(=O)Nc1ccc(S(=O)(=O)n2nc(-c3ccc(C)cc3)nc2N)cc1 | -2.3% (inactive)
29 | C=CCN1C(=O)CS/C1=N/c1nccs1 | 1.8% (inactive)
30 | CC(C)(C)NC(=O)c1sccc1C(=O)O | -1.7% (inactive)
31 | Cc1c(NS(=O)(=O)c2cccc(C(=O)NCc3ccccc3)c2)c(=O)n(-c2ccccc2)n1C | 0.4% (inactive)
32 | Cc1ccc(S(=O)(=O)N2CCCN(S(=O)(=O)c3ccc(C)c(C)c3)CC2)cc1C | -11.3% (inactive)
33 | O=C(CN1C(=O)C2CCCCC2C1=O)Nc1nc(-c2ccccn2)cs1 (centres undefined) | -3.3% (inactive)
34 | ON=Cc1cccn1-c1ccccc1 | 3.4% (inactive)
35 | COc1cccc(NC(=O)C(NC2CCCC2)c2ccccc2)c1 (centres undefined) | 2.1% (inactive)
36 | CC(C)CN(C(=O)COC(=O)c1cc2ccccc2oc1=O)C1CCS(=O)(=O)C1 (centres undefined) | -8.2% (inactive)
37 | CC(=O)Nc1ccc(S(=O)(=O)NC2=C(N3CCN(c4ccc(F)cc4)CC3)C(=O)c3ccccc3C2=O)cc1 | 30.5% (inactive)
38 | CCCCC(=O)Nc1cccc(NC(=O)CC)c1 | -6.1% (inactive)
39 | C=CCn1c(=O)c2ccccc2n2c(SCc3cc(=O)n4ccsc4n3)nnc12 | 6.2% (inactive)
40 | CCn1c2ccccc2c2nnc(SCc3cc(=O)n4ccsc4n3)nc21 | -0.4% (inactive)
41 | O=C(CSCc1ccc(Cl)cc1)c1ccco1 | 16.6% (inactive)
42 | O=C1CCSc2cccc3cccc(c23)N1 | -2.2% (inactive)
43 | O=C(O)c1cnn2c(C(F)(F)F)cc(-c3ccco3)nc12 | 35.7% (inactive)
44 | CCOC(=O)CCc1c(C)nc2cc(-c3ccccc3OC)[nH]n2c1=O | 4% (inactive)

Row | SMILES | displacement
45 | COc1cc(C(=O)NCCC(=O)NCCCN2CCCCC2C)cc(OC)c1OC (centres undefined) | -7% (inactive)
46 | Cc1cccc(OCCCC(=O)O)c1 | -8.7% (inactive)
47 | Cc1ccc2c(c1)c1c3n2CCN(C(=O)CN2CCN(C)CC2)C3CCC1 (centres undefined) | 15.1% (inactive)
48 | Cc1ccc(-c2nc3s/c(=C\c4ccco4)c(=O)n3n2)cc1 | -14.4% (inactive)
49 | COc1cc(CCC(=O)OCC(=O)Nc2ncc(Cl)cc2Cl)cc(OC)c1OC | 32.6% (inactive)
50 | O=C(O)C(Cc1ccccc1)n1cccc1 (centres undefined) | 3.2% (inactive)
51 | COC(=O)c1cn(NC(=O)c2cccc(OC)c2)c(=O)c2ccccc12 | 10.2% (inactive)
52 | O=C(CCN1CCc2ccccc2CC1)c1ccc2c(c1)OCCO2 | 19.8% (inactive)
53 | Cc1c(N(C(=O)c2cc(=O)[nH]c3ccccc23)C(C)C)c(=O)n(-c2ccccc2)n1C | -10% (inactive)
54 | CC1(C)Cc2nc3nc(SCC(=O)NCc4ccccc4)n(-c4ccccc4)c(=O)c3cc2CO1 | -3.5% (inactive)
55 | N/C(COc1ccc(F)cc1)=N\NC(=O)c1cccnc1Oc1ccccc1 | 12.1% (inactive)
56 | COc1ccc(OCCCC(=O)NC(C)c2ccccc2)cc1 (centres undefined) | 3.5% (inactive)
57 | Cc1ccc(Cl)cc1N1CCN(C(=O)c2cn(C)c(=O)c3c2c2ccccc2n3C)CC1 | -4.3% (inactive)
58 | O=C(O)Cc1coc(-c2ccc(F)cc2)n1 | -15.2% (inactive)
59 | O=C(C[n+]1ccc(C(=O)N/N=C/c2ccc(Br)cc2)cc1)c1ccccc1 | 43.2% (inactive)
60 | Cc1ccc2c(Cl)cc(Cl)c(OCC(=O)NCc3ccco3)c2n1 | 56.5% (active)
61 | CCc1nnc(NC(=O)C(=O)NCCOC(=O)c2ccccc2Cl)s1 | -14.4% (inactive)
62 | CCn1c(SCC(=O)Nc2ccc(S(N)(=O)=O)cc2)nnc1-c1ccccc1OC | -8.3% (inactive)
63 | CCCN(CCC)C(=O)Cn1c(=O)n(CCC(=O)NCCc2ccccc2)c(=O)c2ccccc21 | 1.2% (inactive)
64 | O=C(c1ccc(=O)oc1)N1CCOCC1 | -16.5% (inactive)
